This note sets out measurements from PubChem BioAssay (NCI).

Values joined by “and” are separate entries in the source; they are usually repeats but may differ in a detail not shown here. Equal entries are not always repeated. This is part of a sample that, as a whole, favours compounds with a hit. Of some 79,000 tested, about 15% had one in any assay. A number with no mark means an inactive call. Active and inactive are the calls of the source. Rule as the data show it: active = growth inhibition above about 70%; inactive = the rest.

The nature of test [1]: NCI Yeast Anticancer Drug Screen. Data for the rad50 strain (AID 155).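 Also: 0% = growth of vehicle-only cultures of the same strain.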 Conditions: S. cerevisiae rad50 strain growth inhibition, stronger effect = higher value. The method in brief:
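Readout: growth inhibition relative to vehicle-treated cultures. Compound exposure was carried out in a genetically defined yeast strain deficient in DNA damage repair.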

Test [2] in a line: NCI Yeast Anticancer Drug Screen. Data for the mec2-1 strain (AID 157). The settings on record: S. cerevisiae mec2-1 strain, stronger effect = higher value. An outline of the steps: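 Each compound was tested on mec2-1 yeast, a strain altered in DNA damage repair or cell cycle control. Growth inhibition is reported relative to vehicle.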
Test [3] can be described thus: NCI Yeast Anticancer Drug Screen. Data for the sgs1 mgt1 strain (AID 161).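 Also: 0% = growth of cultures given vehicle only.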 Conditions: S. cerevisiae sgs1 mgt1 strain, stronger effect = higher value. The method in brief: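 Mutant yeast exposed to compound; growth scored against vehicle-only wells.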
A short description of test [4]: NCI Yeast Anticancer Drug Screen. Data for the cln2 rad14 strain (AID 165).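 Also: 0% = growth equal to vehicle treated cultures.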 The settings on record: S. cerevisiae cln2 rad14 strain, stronger effect = higher value. An outline of the steps: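 Test compounds were added to cln2 rad14 yeast cultures; inhibition of growth was then determined by comparison with vehicle treatment.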
Test [5] is described as follows: NCI Yeast Anticancer Drug Screen. Data for the bub3 strain (AID 167). The settings on record: S. cerevisiae bub3 mutant strain, stronger effect = higher value. An outline of the steps: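 Readout: yeast growth inhibition, expressed relative to vehicle-only wells. The test organism is a mutant strain from a panel with lesions in DNA repair or checkpoint genes.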
A short description of test [6]: NCI Yeast Anticancer Drug Screen. Data for the mlh1 rad18 strain (AID 175). The settings on record: S. cerevisiae mlh1 rad18 strain growth inhibition, stronger effect = higher value. The method in brief: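 Inhibition values reflect reduced growth of mutant yeast versus vehicle-treated controls following compound exposure; the mutations affect DNA damage repair.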
Setting [7] is: at 5.0 µM (retest, dose inferred, filed as 0.5).
Where [8] appears, read: at 50.0 µM (retest, dose inferred, filed as 5.0).

As to `CC(=O)[CH-]C(=O)c1ccccc1.CC(=O)[CH-]C(=O)c1ccccc1.C[C@]12CCC(=O)C=C1CC[C@@H]1C2CC[C@@]2(C)C1CC[C@]2(C)[O-].C[C@]12CCC(=O)C=C1CC[C@@H]1C2CC[C@@]2(C)C1CC[C@]2(C)[O-].Cl.[Ti+4]` (some centres undefined), the growth inhibition was 33% in test [1] (setting [7]); 76% (active) in test [1] (setting [8]); 86.8% (active) in test [1] (at 50.0 µM); 26% in test [2] (setting [7]); 87% (active) in test [2] (setting [8]); 85% (active) in test [2] (at 50.0 µM). The growth inhibition in test [3] (setting [7]) was 37%; in test [3] (setting [8]), 93% (active); in test [3] (at 50.0 µM), 84.8% (active); in test [4] (setting [7]), 13%; in test [4] (setting [8]), 72% (active); in test [4] (at 50.0 µM), 86.1% (active). In addition, the growth inhibition in test [5] (setting [7]) is 39%; in test [5] (setting [8]) it was 94% (active); in test [5] (at 50.0 µM), 84.5% (active); in test [6] (setting [7]), 37%; in test [6] (setting [8]) it was 90% (active); in test [6] (at 50.0 µM) it was 81.2% (active).
Regarding `Cc1cc[n+](C2=C(Nc3cc(C)cc(C)c3)C(=O)c3ccccc3C2=O)cc1`, the growth inhibition in test [1] (setting [7]) was -3%; in test [1] (setting [8]), 9%; in test [1] (at 50.0 µM), 24.9%; in test [2] (setting [7]) it was -2%; in test [2] (setting [8]), 11%; in test [2] (at 50.0 µM), 28.5%. In addition, the growth inhibition in test [3] (setting [7]) is -1%; in test [3] (setting [8]), 16%; in test [3] (at 50.0 µM), 9.5%; in test [4] (setting [7]) it was -9%; in test [4] (setting [8]), 1%; in test [4] (at 50.0 µM) it was 6.75%. The growth inhibition in test [5] (setting [7]) was 1%; in test [5] (setting [8]), 45%; in test [5] (at 50.0 µM) it was 16%; in test [6] (setting [7]) it was -3%; in test [6] (setting [8]), 15%; in test [6] (at 50.0 µM), 51.8%.
For the molecule `O=c1c[n+](-c2ccc[nH+]c2)[nH]o1.[Cl][Hg][Cl]`, the growth inhibition in test [1] (setting [7]) was 99% (active); in test [1] (setting [8]), 99% (active); in test [1] (at 50.0 µM), 99.3% (active); in test [2] (setting [7]), 100% (active); in test [2] (setting [8]), 100% (active); in test [2] (at 50.0 µM) it was 99.5% (active). Moreover, the growth inhibition is 100% (active) in test [3] (setting [7]); 100% (active) in test [3] (setting [8]); 99.5% (active) in test [3] (at 50.0 µM); 99% (active) in test [4] (setting [7]); 99% (active) in test [4] (setting [8]); 99.3% (active) in test [4] (at 50.0 µM). Besides, the growth inhibition in test [5] (setting [7]) is 99% (active); in test [5] (setting [8]) it was 99% (active); in test [5] (at 50.0 µM), 99.4% (active); in test [6] (setting [7]) it was 99% (active); in test [6] (setting [8]), 99% (active); in test [6] (at 50.0 µM), 99.2% (active).
In the case of `Cc1cc(NCc2ccccc2)c2ccccc2[n+]1CCCCCCCCCC[n+]1c(C)cc(NCc2ccccc2)c2ccccc21`, the growth inhibition in test [1] (setting [7]) is 99% (active); in test [1] (setting [8]) it was 99% (active); in test [1] (at 50.0 µM) it was 90.8% (active); in test [2] (setting [7]), 100% (active); in test [2] (setting [8]), 99% (active); in test [2] (at 50.0 µM), 92.2% (active). In addition, the growth inhibition was 99% (active) in test [3] (setting [7]); 99% (active) in test [3] (setting [8]); 92% (active) in test [3] (at 50.0 µM); 98% (active) in test [4] (setting [7]); 99% (active) in test [4] (setting [8]); 91.1% (active) in test [4] (at 50.0 µM). Besides, the growth inhibition is 99% (active) in test [5] (setting [7]); 99% (active) in test [5] (setting [8]); 89.1% (active) in test [5] (at 50.0 µM); 97% (active) in test [6] (setting [7]); 98% (active) in test [6] (setting [8]); 86.2% (active) in test [6] (at 50.0 µM).
Consider `O=C1c2ccccc2-c2cccc3cccc1c23`, for which the growth inhibition in test [1] (setting [7]) is 3%; in test [1] (setting [8]), -52%; in test [1] (at 50.0 µM), -13.8% and 32.1%; in test [2] (setting [7]) it was -12%; in test [2] (setting [8]), -26%; in test [2] (at 50.0 µM) it was 4.65% and 0.55%. For the same molecule, the growth inhibition in test [3] (setting [7]) was -9%; in test [3] (setting [8]), -40%; in test [3] (at 50.0 µM) it was -14.2% and -19.6%; in test [4] (setting [7]), -6%; in test [4] (setting [8]) it was -17%; in test [4] (at 50.0 µM) it was -0.75% and 63.6%. Also, the growth inhibition was -15% in test [5] (setting [7]); -88% in test [5] (setting [8]); -2.35% and 10.1% in test [5] (at 50.0 µM); -1% in test [6] (setting [7]); -39% in test [6] (setting [8]); -6.8% and 24.3% in test [6] (at 50.0 µM).
As for `CN(C)C(=[Se])[Se]C(=[Se])N(C)C`, the growth inhibition was 95% (active) in test [1] (setting [7]); 91% (active) in test [1] (setting [8]); 95.8% (active) in test [1] (at 50.0 µM); 96% (active) in test [2] (setting [7]); 93% (active) in test [2] (setting [8]); 96% (active) in test [2] (at 50.0 µM). The growth inhibition is 93% (active) in test [3] (setting [7]); 92% (active) in test [3] (setting [8]); 95.5% (active) in test [3] (at 50.0 µM); 84% (active) in test [4] (setting [7]); 90% (active) in test [4] (setting [8]); 91% (active) in test [4] (at 50.0 µM). In addition, the growth inhibition in test [5] (setting [7]) was 93% (active); in test [5] (setting [8]), 92% (active); in test [5] (at 50.0 µM), 95.8% (active); in test [6] (setting [7]), 96% (active); in test [6] (setting [8]) it was 91% (active); in test [6] (at 50.0 µM) it was 96.3% (active).
With `C/C(=N\N=C(\[Se])N1CCN(c2ccccn2)CC1)c1ccccn1`, the growth inhibition is -2% in test [1] (setting [7]); 88% (active) in test [1] (setting [8]); 70.3% (active) in test [1] (at 50.0 µM); -1% in test [2] (setting [7]); 98% (active) in test [2] (setting [8]); 70% in test [2] (at 50.0 µM). In addition, the growth inhibition in test [3] (setting [7]) is 5%; in test [3] (setting [8]), 95% (active); in test [3] (at 50.0 µM) it was 82% (active); in test [4] (setting [7]) it was -9%; in test [4] (setting [8]) it was 83% (active); in test [4] (at 50.0 µM) it was 9.4%. In addition, the growth inhibition in test [5] (setting [7]) was 9%; in test [5] (setting [8]), 96% (active); in test [5] (at 50.0 µM), 93.2% (active); in test [6] (setting [7]) it was 59%; in test [6] (setting [8]), 93% (active); in test [6] (at 50.0 µM) it was 78.2% (active).
For the molecule `Nc1ccc(Cl)cc1C(=O)c1ccccc1Cl`, the growth inhibition is -3% in test [1] (setting [7]); 99% (active) in test [1] (setting [8]); 97.4% (active) in test [1] (at 50.0 µM); -3% in test [2] (setting [7]); 99% (active) in test [2] (setting [8]); 97.2% (active) in test [2] (at 50.0 µM). In addition, the growth inhibition in test [3] (setting [7]) was -2%; in test [3] (setting [8]) it was 99% (active); in test [3] (at 50.0 µM), 97.5% (active); in test [4] (setting [7]), -9%; in test [4] (setting [8]), 98% (active); in test [4] (at 50.0 µM), 80.8% (active). The growth inhibition was -12% in test [5] (setting [7]); 99% (active) in test [5] (setting [8]); 87.5% (active) in test [5] (at 50.0 µM); -1% in test [6] (setting [7]); 99% (active) in test [6] (setting [8]); 96.8% (active) in test [6] (at 50.0 µM).
